Source: PubChem BioAssay (several laboratories)
Shown are actives, neighbours in structure and some others; about 3.7% of the full set was active somewhere.
BoNT F protease: inhibitors of Botulinum neurotoxin F light chain protease; 360,000 compounds, 0.22% hits; Multiplex microsphere protease cleavage assay, flow cytometry; inhibition, % at 10 µM; in the data active = inhibition above about 35%, passing the limit was not always enough; inconclusive = no clear call, values can overlap the other calls; also: plate controls were buffer without enzyme for full effect and enzyme alone for no effect
MazEF act: activators of E. coli MazEF toxin-antitoxin RNase; P0AE70; FAM/BHQ RNA-DNA oligo cleavage fluorescence, 5 h; activation, % at 20 µM; 350,000 compounds, 0.32% hits; AID 504720; in the data active = activation above about 50%
Autofluor counter: compound fluorescence in toxin protease inhibitor counterscreen | compound autofluorescence counterscreen, microsphere flow cytometry; hits give high values | 360,000 compounds, 3.1% hits | fluorescence intensity (concentration not given with the values); in the data active = fluorescence intensity above about 16000; inconclusive = no clear call, values can overlap the other calls
BoNT A protease: inhibitors of Botulinum neurotoxin A light chain protease; multiplex microsphere protease substrate cleavage, flow cytometry; inhibition, % at 10 µM; 360,000 compounds, 0.17% hits; AID 588499; also: plate controls were buffer without enzyme for full effect and enzyme alone for no effect
Anthrax LF prot: anthrax lethal factor protease inhibition. P15917. multiplex microsphere protease cleavage assay, LF. inhibition, % at 10 µM. 360,000 compounds, 0.12% hits. AID 588501; also: plate controls were buffer without enzyme for full effect and enzyme alone for no effect
Target sequence (P15917 whole entry, looked up): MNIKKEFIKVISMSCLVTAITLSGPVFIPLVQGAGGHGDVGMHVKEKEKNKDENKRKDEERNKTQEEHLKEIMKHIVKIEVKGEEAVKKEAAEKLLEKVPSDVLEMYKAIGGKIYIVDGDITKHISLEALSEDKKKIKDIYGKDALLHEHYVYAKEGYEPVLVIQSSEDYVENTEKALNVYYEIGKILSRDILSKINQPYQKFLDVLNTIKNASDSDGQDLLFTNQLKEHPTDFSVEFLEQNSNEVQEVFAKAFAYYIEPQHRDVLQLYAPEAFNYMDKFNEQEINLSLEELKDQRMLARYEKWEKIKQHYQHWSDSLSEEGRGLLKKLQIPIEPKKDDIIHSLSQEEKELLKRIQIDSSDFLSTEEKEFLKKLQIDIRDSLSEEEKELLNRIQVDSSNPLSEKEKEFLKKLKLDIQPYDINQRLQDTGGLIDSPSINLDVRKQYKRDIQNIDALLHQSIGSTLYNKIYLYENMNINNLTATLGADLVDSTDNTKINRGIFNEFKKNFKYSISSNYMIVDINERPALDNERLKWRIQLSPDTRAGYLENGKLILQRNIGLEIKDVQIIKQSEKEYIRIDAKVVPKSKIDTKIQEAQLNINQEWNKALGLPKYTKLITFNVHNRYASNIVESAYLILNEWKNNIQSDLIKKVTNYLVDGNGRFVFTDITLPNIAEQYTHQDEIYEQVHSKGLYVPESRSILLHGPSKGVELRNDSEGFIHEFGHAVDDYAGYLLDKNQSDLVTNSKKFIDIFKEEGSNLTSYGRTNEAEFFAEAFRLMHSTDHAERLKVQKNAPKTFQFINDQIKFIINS
BoNTA LC inh 2: inhibitors of botulinum neurotoxin A light chain protease; shares compounds with BoNT A protease; multiplex microsphere protease cleavage assay, flow cytometry; inhibition, % at 10 µM; 150 compounds, 10% hits; AID 602325; in the data active = inhibition above about 24%
Anthrax LF CP2: blocks anthrax lethal factor protease; shares compounds with BoNT A protease; multiplex microsphere protease cleavage assay; inhibition, % at 10 µM; 150 compounds, 7% hits; in the data active = inhibition above about 25%
BoNTF LC inh 2: blocks botulinum neurotoxin F light chain protease | shares compounds with BoNT A protease | multiplex microsphere protease cleavage assay, flow cytometry | inhibition, % at 10 µM | 150 compounds, 7% hits | AID 602336; in the data active = inhibition above about 25%
Numbers without * were called inactive; u = inconclusive; x = no result shown. Rule as the data show it, unless noted: active = inhibition above about 30%; inconclusive = no clear call, values can overlap the other calls; inactive = below that.

SMILES	BoNT F protease	MazEF act	Autofluor counter	BoNT A protease	Anthrax LF prot	BoNTA LC inh 2	Anthrax LF CP2	BoNTF LC inh 2
COc1ccccc1Cc1c(-c2ccccc2)nc2cc(C)c(Br)c(C)n12	-3.0	x	4357	1.2	7.3	2.9	-1.6	-2.9
CN(C(=O)c1cccc(NC(=O)Cc2cccc(NC(=O)C3CCCN(C(=O)C4CCCCC4)C3)c2)c1)C1CCC1 (stereo not drawn)	-1.7	6.0	3460	-0.2	-3.7	x	x	x
Cc1cc2nc(-c3cccc(Br)c3)c(Cc3cccc(Cl)c3)n2c(C)c1Br	-8.4	x	5299	0.1	-4.7	11.7	2.6	44.8*
Cc1cc2cc(CNC(=O)c3ccc(S(=O)(=O)N4CCCCC4)cc3)ccc2[nH]1	-86.6	-0.1	3901	44.3*	-64.2	10.2	8.4	11.3
Cc1cc2ccccc2n1CCNC(=O)C(C)C	13.0	-20.2	3584	80.1*	59.5*	29.2*	34.0*	15.4
COc1ccc(C(C#N)=Cc2ccc(OC)c(OC)c2)cc1	-3.9	-0.1	3550	-0.3	0.7	x	x	x
CN(C)c1ccc(-c2ccnc3c2CC(C)(C(=O)NCc2cccc(Cl)c2)O3)cc1 (stereo not drawn)	-8.1	x	2928	-0.2	-2.4	x	x	x
Cc1ccc(N2CCN(S(=O)(=O)c3ccc4c(c3)n(C)c(=O)c(=O)n4C)CC2C)cc1 (stereo not drawn)	-6.3	2.0	9801	-2.3	2.1	x	x	x
O=C(NCc1ccc(OC(F)(F)F)cc1)c1cccc2c1C(=O)c1ccc(N3CCC(Cc4ccccc4)CC3)cc1S2(=O)=O	11.0	-401.0	4518	12.8	21.1	7.4	5.6	14.9
COc1cc(N(C)C)ccc1C=c1c2ccccc2n2c1cc(-c1ccccc1)[n+]2C	-112.0	-11.1	1971	56.5*	-45.0	29.8*	5.1	-62.3
CC(C)OC(=O)c1cc(C(=O)c2cc(Cl)ccc2O)coc1=N	2.6	-2.8	5449	0.8	0.0	x	x	x
Cc1nnc(-c2cnn(C)c2N)n1Cc1ccccc1	-12.2	5.7	3944	-0.3	-0.3	x	x	x
CCOc1ccccc1OCC(=O)OCC(=O)c1c(C)[nH]c2ccccc12	14.0	-3.9	4284	3.1	-0.5	0.9	-1.2	1.5
CN(CC(=O)Nc1ccc(Cl)cc1)C(=O)Cn1[nH]c(=O)c2ccccc2c1=O	11.7	3.1	3917	1.7	-0.3	x	x	x
Cc1cccc(C(=O)OCC(=O)c2c(C)[nH]c3ccccc23)c1O	2.0	12.3	4168	-0.8	-4.9	0.5	0.6	1.1
CC(C)N(Cc1nc(-c2ccccc2)no1)C(=O)c1ccc(Cl)cc1	-7.4	-1.2	4289	0.1	-5.3	x	x	x
Cc1cc(/C=C(\C#N)C(=O)NCc2cccs2)c(C)[nH]1	-0.5	3.5	4030	-0.2	2.3	x	x	x
Cc1ccc(C)c(NCCCCC(=O)O)c1	-13.2	x	5410	-0.3	-2.4	x	x	x
O=C(COC(=O)COc1cccc(C(F)(F)F)c1)Nc1ccc(N2CCOCC2)cc1	-6.8	-3.1	3739	-0.5	3.2	x	x	x
Cn1ccc2c(-c3cccc4ccccc34)cc3c(c21)C1CCC3C1 (stereo not drawn)	2.6	x	4492	0.0	-13.3	1.2	-2.8	-2.8
COc1ccccc1N1CCN(c2ccc3c(c2)S(=O)(=O)c2cccc(C(=O)NCc4ccc(F)cc4)c2C3=O)CC1	-5.3	-0.8	3973	0.6	-4.4	0.8	-1.8	-4.7
Cc1cccc(NC(=O)C23CCC(C)(C(=O)O2)C3(C)C)c1 (stereo not drawn)	-7.3	1.3	1946	0.1	-2.4	x	x	x
Cn1ccc2c(-c3cncc4ccccc34)cc3c(c21)C1CCC3C1 (stereo not drawn)	-0.2	x	3532	47.6*	29.6*	10.1	9.6	4.0
CC(C)/C=C/C(=O)N1CCC(N2CCC(C(=O)NCC3CCCO3)CC2)CC1 (stereo not drawn)	5.5	-18.6	2907	0.0	4.2	x	x	x
CN(Cc1c(C(=O)N/N=C/c2ccccc2O)nnn1-c1nonc1N)C1CCCCC1	-4.9	-14.5	3504	-0.2	-2.0	x	x	x
SMILES	BoNT F protease	MazEF act	Autofluor counter	BoNT A protease	Anthrax LF prot	BoNTA LC inh 2	Anthrax LF CP2	BoNTF LC inh 2
Cc1cc2ccccc2n1CCNC(=O)c1ccc(S(=O)(=O)N2CCCCC2)cc1	-123.6	-3.0	1440	59.1*	-125.5	53.4*	14.2	-50.4
O=C(CSc1nnc(-c2c[nH]c3ccccc23)n1C1CC1)NC1CCS(=O)(=O)C1 (stereo not drawn)	0.2	-5.2	3512	0.4	-3.8	x	x	x
COc1ccccc1Cc1c(-c2ccc(C)cc2)nc2cc(C)c(Br)c(C)n12	-1.5	x	4617	1.8	4.4	10.1	7.0	19.4
COc1ccc(N2CCN(CCNS(=O)(=O)c3ccc(C)cc3)CC2)cc1	-14.9	-5.8	3044	-1.7	3.5	x	x	x
CCc1ccc(CN(C)CC(=O)Nc2ccc(S(=O)(=O)N3CCOCC3)cc2)cc1	1.3	5.6	5281	1.2	-1.8	x	x	x
Cc1cc2cc(CNC(=O)c3ccc(S(=O)(=O)N4CCOCC4)cc3)ccc2n1C	-92.2	-7.7	1461	80.7*	-76.4	6.2	4.1	7.7
Cc1cc2ccccc2n1CCNC(=O)C(C)Oc1ccccc1 (stereo not drawn)	-122.5	-34.7	975	78.8*	-76.6	16.9	15.6	0.1
Cc1cc2ccccc2n1CCNC(=O)Cc1ccccc1	-90.7	-26.8	1072	72.2*	-75.6	24.0*	30.1*	11.7
COC(=O)[C@@]1(Sc2ccc(C)cc2)CC(=O)N(C(=O)/C=C/c2ccccc2)[C@@H]1c1ccccc1	-2.7	x	5706	0.5	-9.1	x	x	x
Cc1cc2cc(CNC(=O)c3ccc(S(=O)(=O)N(C)C)cc3)ccc2n1C	-66.1	-12.6	1889	81.6*	-63.6	8.7	8.7	17.9
COc1ccccc1Cc1c(-c2ccc(F)cc2)nc2cc(C)c(Br)c(C)n12	-19.5	x	6390	1.2	9.2	24.7*	-3.7	21.3
CN(Cc1ccccc1)c1nc2c(c(=O)[nH]c(=O)n2C)n1CCCc1ccccc1	-7.8	4.2	10168	1.0	-0.1	x	x	x
Cc1ccc(F)c(S(=O)(=O)NC(=O)C2(C)CCN2C(=O)c2cccc3ccccc23)c1 (stereo not drawn)	-3.1	x	3450	-0.3	-2.5	x	x	x
CC1(C(=O)NCc2ccc3c(c2)OCO3)CCN1C(=O)C1(c2ccc(Cl)cc2)CC1 (stereo not drawn)	-2.6	x	2851	-0.3	-3.8	x	x	x
Cc1ccc(S(=O)(=O)c2cc3c(=O)n4ccccc4nc3n(C3CCCC3)c2=N)cc1	-25.1	-10.4	3268	-5.5	1.0	x	x	x
Cc1nc2ccc(NC(=O)c3cccc(S(=O)(=O)N4CC(C)OC(C)C4)c3)cc2s1 (stereo not drawn)	19.9	-5.2	7927	25.1	30.5*	5.0	5.7	5.6
O=C(NCc1ccc(OC(F)(F)F)cc1)c1cccc2c1C(=O)c1ccc(N3CCCC3)cc1S2(=O)=O	5.5	-630.7	2925	3.0	3.7	x	x	x
Cc1cc(C)c(S(=O)(=O)NCCn2c(C)cc3ccccc32)c(C)c1	-83.9	4.0	2507	42.5*	-61.7	5.7	-0.1	-14.1
